Source: PubChem BioAssay (NCATS)
Inconclusive results are not listed. Activity calls are given as the source filed them. The call rests on the fitted dose curve; in most records, active means well fitted curve in the direction sought with a large enough effect; inconclusive means small, poorly fitted or top-dose-only effect, or another doubt; inactive means no such curve, though single readings can be large; an effect the other way counts as inactive or inconclusive.

How the values were obtained:
[1] = Cell Viability - H-4-II-E (AID 543);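 further: cells exposed to compound for 40 hours; on the % scale 0 is the no-effect control and ±100 the full control effect; nearly all actives have a fitted effect of over 35% in size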
How it was run: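 Rat hepatoma H-4-II-E cells, 1500 per well, treated 40 h at 37 °C in complete medium. Cellular ATP read by CellTiter-Glo luminescence; AC50 from Hill fits of concentration-response.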

[2] = Cell Viability - SH-SY5Y (AID 544); details: SH-SY5Y neuroblastoma cell viability; viability change, negative = cytotoxic: at 92.2 µM (top of the series);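 further: cells exposed to compound for 40 hours; nearly all actives have a fitted effect of over 55% in size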
How it was run: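 SH-SY5Y human neuroblastoma cells (1500/well) incubated 5 h, then compound-treated 40 h at 37 °C in complete medium. Viability read as intracellular ATP by CellTiter-Glo luminescence after 20 min; AC50 from Hill-equation fits of qHTS concentration-response.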

[3] = Cell Viability - Renal Proximal Tubule (AID 545);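 further: cells exposed to compound for 40 hours; nearly all actives have a fitted effect of over 40% in size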
How it was run: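 Primary rat renal proximal tubule cells (1000/well) were treated with compounds for 40 hr at 37 °C in complete medium. Intracellular ATP was measured by CellTiter-Glo luminescence, and AC50 values came from Hill-equation fits of concentration-response data.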

[4] = Cell Viability - Mesenchymal (AID 546);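 further: cells exposed to compound for 40 hours before reading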
How it was run: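 Normal human renal glomerulus-derived kidney mesenchymal cells, 1000 per well in complete medium, were treated with compounds for 40 hr at 37 °C. Viability was read as intracellular ATP by CellTiter-Glo luminescence; AC50 values came from Hill-equation fits of qHTS concentration-response data.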

[5] = Cellular Toxicity (caspase-3) HepG2 (AID 654);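 further: cells exposed to compound for 16 hours before reading; 0% = DMSO alone and 100% = caspase signal from 100 µM tamoxifen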
How it was run: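 HepG2 cells (1500/well) were treated 16 h at 37 °C in complete medium, then caspase 3/7 activity was read by Caspase-Glo luminescence. Data were normalized to DMSO and 100 uM tamoxifen; AC50 came from Hill-equation fits of qHTS concentration-response.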

[6] = Cellular Toxicity (caspase-3) Jurkat (AID 655); details: Jurkat caspase-3 activation, luminescence; caspase-3 activation: at 92.2 µM (top of the series), DMSO = 0%, tamoxifen = 100%;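 further: cells exposed to compound for 16 h at 37 °C before reading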
How it was run: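 Jurkat cells (5000/well) in complete medium were treated with compounds for 16 hr at 37 °C, then Caspase-Glo 3/7 luminescence was read after 20 min at room temperature. Data normalized to DMSO (basal) and 100 uM tamoxifen (100%); AC50 from Hill fit.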

[7] = Cellular Toxicity (caspase-3) HUV-EC-C (AID 656)
How it was run: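 HUV-EC-C endothelial cells, 1000/well, were pre-incubated 5 hr at 37°C, then exposed to compounds for 16 hr at 37°C. Caspase-Glo 3/7 luminescence was read after 20 min at room temperature. AC50 came from Hill fits, normalized to DMSO and 100 uM tamoxifen.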

[8] = Cellular Toxicity (caspase-3) SHSY5Y (AID 657)
How it was run: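 SH-SY5Y human neuroblastoma cells (1500/well) were treated with compounds for 16 h at 37 °C, then Caspase-Glo 3/7 luminescence was read after 1 h at room temperature. Data normalized to DMSO and 10 uM staurosporine; AC50 from Hill fits.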

[9] = Cellular Toxicity (caspase-3) BJ (AID 658);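 further: 0% = DMSO basal and 100% = 10 µM staurosporine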
How it was run: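 Luminescent aminoluciferin-substrate cleavage reports caspase 3/7 activity in normal human BJ fibroblasts after 16 hr compound exposure at 37 °C. Normalized to DMSO (basal) and 10 uM staurosporine (100%); AC50 from Hill fit of concentration-response.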

[10] = Cellular Toxicity (caspase-3) MRC-5 (AID 659);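 further: 0% = DMSO basal and 100% = 10 µM staurosporine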
How it was run: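 Luminescence from caspase-cleaved aminoluciferin substrate (Caspase-Glo 3/7, 1 hr RT) reports caspase 3/7 activity in MRC-5 lung fibroblasts after 16 hr compound exposure. Normalized to DMSO basal and 10 uM staurosporine as 100%; AC50 from Hill fits.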

[11] = Cellular Toxicity (caspase-3) Mesangial (AID 660); details: mesangial cells, normalized: DMSO 0%, 100 µM tamoxifen 100%; at 91.7 µM (top of the series);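 further: cells exposed to compound for 16 h before the caspase read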
How it was run: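 Human renal glomerular mesangial cells, 1000/well, 5 h at 37 C before 16 h compound treatment. Caspase-Glo 3/7 luminescence after 20 min; normalized to DMSO and 100 uM tamoxifen, AC50 from Hill fit.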

[12] = Cellular Toxicity (caspase-3) SK-N-SH (AID 661);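 further: 0% = DMSO basal and 100% = 10 µM staurosporine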
How it was run: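 Human SK-N-SH neuroblastoma cells, 1500/well, were exposed to compounds for 16 hours at 37 °C. Caspase-Glo 3/7 luminescence was normalized to DMSO (basal) and 10 uM staurosporine (100%), and AC50 came from a Hill fit.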

[13] = Cellular Toxicity (caspase-3) H-4-II-E (AID 663); details: H-4-II-E rat hepatoma, scaled: DMSO 0%, 100 µM tamoxifen 100%; at 92.2 µM (top of the series);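 further: cells exposed to compound for 16 hr before readout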
How it was run: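 Luminescence from caspase-cleaved aminoluciferin substrate, read 20 min after reagent addition, reports caspase 3/7 activation in rat H-4-II-E cells after 16 hr compound exposure. Normalized to DMSO (basal) and 100 uM tamoxifen (100%); AC50 from Hill fits.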

[14] = Cellular Toxicity (caspase-3) Hek293 (AID 664); details: HEK293 caspase-3 activation, DMSO = 0%, 100 µM tamoxifen = 100%; at 92.2 µM (top of the series);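 further: cells exposed to compound for 16 h at 37 °C before readout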
How it was run: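 HEK293 cells in complete medium treated 16 h at 37 °C, then Caspase-Glo 3/7 luminescence read after 20 min at room temperature. Normalized to DMSO and 100 uM tamoxifen; AC50 from Hill fit of concentration-response.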

[15] = Cellular Toxicity (caspase-3) N2a (AID 665);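 further: compound exposure lasted 16 h at 37 °C before readout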
How it was run: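 Mouse N2a neuroblastoma cells, 1500 per well, treated 16 h at 37 °C in complete medium; caspase-3/7 activity by Caspase-Glo luminescence after 1 h. Normalized to DMSO and 10 uM staurosporine; AC50 from Hill fits.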

[16] = Cellular Toxicity (caspase-3) NIH 3T3 (AID 666);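 further: 0% = DMSO basal and 100% = 100 µM tamoxifen stimulation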
How it was run: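 Mouse NIH 3T3 fibroblasts (1000/well) treated 16 h at 37 C; caspase-3/7 activity measured by Caspase-Glo 3/7 luminescence after 20 min. Normalized to DMSO and 100 uM tamoxifen; AC50 from Hill fits.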

[17] = Cellular Toxicity (caspase-3) Renal Proximal Tubule (AID 667); details: Potency: caspase-3 activation;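 further: cells exposed to compound for 16 hours at 37 °C before detection; 0% = DMSO basal and 100% = 10 µM staurosporine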
How it was run: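 Primary rat proximal tubule cells, 1000/well, 5 h plating at 37 °C, then compound 16 h at 37 °C. Caspase-Glo 3/7 reagent, 1 h RT, luminescence. Normalized to DMSO (basal) and 10 uM staurosporine (100%); Hill-fit AC50.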

[18] = Cell Viability - LYMP2-001 (AID 921);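 further: 0% = DMSO only and full inhibition = tetraoctylammonium bromide control wells; nearly all actives have a fitted effect of over 70% in size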
How it was run: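 Human lymphoblastoid cells (Coriell), 2500 per well, were preincubated 5 hr at 37 C, then exposed to compounds in complete medium for 24 hr at 37 C. Cellular ATP was read by CellTiter-Glo luminescence; AC50 from Hill fits of concentration-response data.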

[19] = molecular target: Cytochrome P450 3A4 (Homo sapiens) (UniProt P08684); assay: qHTS Assay for Activators of Cytochrome P450 3A4 (AID 885); further: nearly all actives have a fitted effect of over 65% in size
Chain of Cytochrome P450 3A4 (Homo sapiens) (P08684 whole entry, looked up): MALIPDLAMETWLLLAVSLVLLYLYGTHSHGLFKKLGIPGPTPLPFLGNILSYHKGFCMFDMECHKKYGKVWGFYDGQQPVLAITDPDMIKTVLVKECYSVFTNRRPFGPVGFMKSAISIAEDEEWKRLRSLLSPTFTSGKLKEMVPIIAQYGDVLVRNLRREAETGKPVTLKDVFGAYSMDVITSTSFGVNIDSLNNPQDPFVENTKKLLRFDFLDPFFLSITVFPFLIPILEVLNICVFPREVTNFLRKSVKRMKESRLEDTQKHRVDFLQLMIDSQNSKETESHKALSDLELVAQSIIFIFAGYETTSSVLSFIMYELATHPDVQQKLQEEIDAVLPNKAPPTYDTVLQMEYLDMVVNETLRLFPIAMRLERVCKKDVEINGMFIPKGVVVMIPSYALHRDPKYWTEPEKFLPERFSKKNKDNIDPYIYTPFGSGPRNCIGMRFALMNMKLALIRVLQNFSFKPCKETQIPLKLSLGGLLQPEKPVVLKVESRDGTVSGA
How it was run: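 Quantitative HTS format: compounds preincubated with 20nM human CYP3A4 and Luciferin-PPXE substrate at KM, reaction started by NADPH regeneration, stopped after 60 min, luciferase luminescence read 20 min later.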

[20] = molecular target: Cytochrome P450 3A4 (Homo sapiens) (UniProt P08684); assay: qHTS Assay for Inhibitors and Substrates of Cytochrome P450 3A4 (AID 884); further: on the % scale 0 is the no-effect control and ±100 the full control effect; nearly all actives have a fitted effect of over 50% in size
How it was run: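 20 nM human CYP3A4 with 25 uM Luciferin-PPXE (at KM) in 200 mM KPO4, preincubated 10 min with compound; NADPH regeneration started a 60 min RT reaction. Luciferin detected by luminescence, normalized to 57 uM ketoconazole as full inhibition.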

Cc1cc([N+](=O)[O-])ccc1N
inactive: Potency [1] | Potency [2] | Potency [3] | Potency [4] | Potency [5] | caspase-3 activation [6] -1.03% | outcome [7] | outcome [8] | outcome [9] | outcome [10] | caspase-3 activation [11] 0.789% | outcome [12] | caspase-3 activation [13] -0.2% | caspase-3 activation [14] -2.55% | outcome [15] | outcome [16] | Potency [17] | Potency [18]

Cc1cc(C2(c3cc(C)c(O)cc3C)OS(=O)(=O)c3ccccc32)c(C)cc1O
inactive: Potency [1] | Potency [2] | Potency [3] | Potency [4] | Potency [5] | caspase-3 activation [6] 2.78% | outcome [7] | outcome [8] | outcome [9] | outcome [10] | caspase-3 activation [11] -0.0933% | outcome [12] | caspase-3 activation [13] 2.61% | caspase-3 activation [14] 4.58% | outcome [15] | outcome [16] | Potency [17] | outcome [19] | Potency [18]

ON=C1CCCCC1
inactive: Potency [1] | Potency [2] | Potency [3] | Potency [4] | Potency [5] | caspase-3 activation [6] -0.266% | outcome [7] | outcome [8] | outcome [9] | outcome [10] | caspase-3 activation [11] 0.894% | outcome [12] | caspase-3 activation [13] 1.35% | caspase-3 activation [14] 2.27% | outcome [15] | outcome [16] | Potency [17] | Potency [20] | Potency [18]

CNc1ccc([N+](=O)[O-])cc1
inactive: Potency [1] | Potency [2] | Potency [3] | Potency [4] | Potency [5] | caspase-3 activation [6] -0.0856% | outcome [7] | outcome [8] | outcome [9] | outcome [10] | caspase-3 activation [11] 0.0307% | outcome [12] | caspase-3 activation [13] 0.918% | caspase-3 activation [14] -2.51% | outcome [15] | outcome [16] | Potency [17] | Potency [20] | Potency [18]

CCCCC=O
inactive: Potency [1] | Potency [2] | Potency [3] | Potency [4] | Potency [5] | caspase-3 activation [6] -1.47% | outcome [7] | outcome [8] | outcome [9] | outcome [10] | caspase-3 activation [11] -1.05% | outcome [12] | caspase-3 activation [13] -0.686% | caspase-3 activation [14] -0.315% | outcome [15] | outcome [16] | Potency [17] | Potency [20] | Potency [18]

CC(N)CN (configuration not stated)
inactive: Potency [1] | Potency [2] | Potency [3] | Potency [4] | Potency [5] | caspase-3 activation [6] 2.43% | outcome [7] | outcome [8] | outcome [9] | outcome [10] | caspase-3 activation [11] 2.7% | outcome [12] | caspase-3 activation [13] 0.364% | caspase-3 activation [14] 3.47% | outcome [15] | outcome [16] | Potency [17] | Potency [20] | Potency [18]

Cc1ccccc1C=O
inactive: Potency [1] | Potency [2] | Potency [3] | Potency [4] | Potency [5] | caspase-3 activation [6] 0.742% | outcome [7] | outcome [8] | outcome [9] | outcome [10] | caspase-3 activation [11] -0.421% | outcome [12] | caspase-3 activation [13] 0.931% | caspase-3 activation [14] 1.08% | outcome [15] | outcome [16] | Potency [17] | Potency [20] | Potency [18]

C=CC(=O)NC(C)C
inactive: Potency [1] | Potency [2] | Potency [3] | Potency [4] | Potency [5] | caspase-3 activation [6] -1.34% | outcome [7] | outcome [8] | outcome [9] | outcome [10] | caspase-3 activation [11] 1.12% | outcome [12] | caspase-3 activation [13] 0.575% | caspase-3 activation [14] 2.01% | outcome [15] | outcome [16] | Potency [17] | Potency [20] | Potency [18]

CC(C)=C1CCC(C)CC1=O (configuration not stated)
inactive: Potency [1] | Potency [2] | Potency [3] | Potency [4] | Potency [5] | caspase-3 activation [6] -1.31% | outcome [7] | outcome [8] | outcome [9] | outcome [10] | caspase-3 activation [11] 0.404% | outcome [12] | caspase-3 activation [13] -0.0437% | caspase-3 activation [14] -0.681% | outcome [15] | outcome [16] | Potency [17] | Potency [20] | Potency [18]

CCOc1cc(OCC)c(C(C)=O)cc1OCC
inactive: Potency [1] | Potency [2] | Potency [3] | Potency [4] | Potency [5] | caspase-3 activation [6] -0.274% | outcome [7] | outcome [8] | outcome [9] | outcome [10] | caspase-3 activation [11] -0.248% | outcome [12] | caspase-3 activation [13] 0.345% | caspase-3 activation [14] -0.553% | outcome [15] | outcome [16] | Potency [17] | outcome [19] | Potency [18]

Cc1ccc(S(=O)(=O)NC2CCCCC2)cc1
inactive: Potency [1] | Potency [2] | Potency [3] | Potency [4] | Potency [5] | caspase-3 activation [6] 0.692% | outcome [7] | outcome [8] | outcome [9] | outcome [10] | caspase-3 activation [11] 0.471% | outcome [12] | caspase-3 activation [13] -0.0757% | caspase-3 activation [14] 2.22% | outcome [15] | outcome [16] | Potency [17] | outcome [19] | Potency [18]

O=C(O)CCSSCCC(=O)O
inactive: Potency [1] | Potency [2] | Potency [3] | Potency [4] | Potency [5] | caspase-3 activation [6] 0.0924% | outcome [7] | outcome [8] | outcome [9] | outcome [10] | caspase-3 activation [11] -0.167% | outcome [12] | caspase-3 activation [13] -0.00623% | caspase-3 activation [14] -0.885% | outcome [15] | outcome [16] | Potency [17] | Potency [20] | Potency [18]
